Data on 40 sequences can be found in the supplement of paper PMC6555819.

In the first experiment the test system is RARb homodimer (NR concentration 270 nM). Put plainly: PBM binding z-score (relative to random genomic background probes); higher = stronger binding; sequences stand for … in GC…GCGATTGACAGCGTAGAATGAAGG
In short, it runs like this:
(§1)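 Ligand-free nuclear receptor dimers were applied to custom Agilent 4×180K protein-binding microarrays whose double-stranded probes carried direct-repeat seeds, single-nucleotide variants, half-site ablations and random human genomic background sequences in 34-nt variable regions. Incubation lasted 1 h. Binding z-scores were computed against the random background probes from regression-normalized fluorescence.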
Take GCGACTGGGCCATCAGCAGGTTACCATAACTTAA: the PBM binding z-score came out at 0.461.
In the case of CCGACTGGGGCCGAAAGGTTACCATACCATCCGG, the PBM binding z-score was found to be 2.41.
Same read-out and setting: the same measure for GCTCGGAGGACAACGTCAGAGCTTTGTCCGTAGA: -0.35; for TCATATTGGTAAAGGTGAAAGTCGAACGATATGA: 1.33.
Still for that read-out and setting: for TGAATGAGGTTCAAGATCAGGGAACGTGGCGTCG the value was 0.237; for TAGCCTAGGTCATTCAGGGGCCAGGATAGAAAGC, 3.18; for AGTCAAAGTTCATCTAGGTAATGTAAGATATGCT, 3.87.
Still for that read-out and setting: for CGAACTAGGTCACTGACAGGACAGTGAATAGTAA the value was 3.15.
GATACAGGGTCAGCTAGAGGCTAGAGTATGGAAA yielded a PBM binding z-score of 2.76.
Still for that read-out and setting: for TCTAGCAGGCCAGAGGGTAACTCAAGAGGTACGG the value was 0.228; for ATCTCTAGGTAGAGTTCAGTGAAAGATCGATAGA, 1.89.
The same measure, in the same setting: the same measure for TGAATGAGGTTAAAGTTCAGGGAACGTGGCGTCG: 3.35; for TCTATTAGATGATTAGGGCAACCGAAACAGCGGA: 0.19; for ATATGTAGGTTAAGGGTCATTCTGGTTGGTTCGC: 3.64.
Regarding CGTCCAAGGTCAAAGTTCAGTGAAGAGATGACGG, the PBM binding z-score worked out at 4.6.
Still for that read-out and setting: for GTTCGGAGGACAAGGTCAGAGCTTTGTCCGTAGA the value was 2.99; for TCGAGTAGGGTACCAATGGGGCATTCAGCTTTCT, 0.23.
On the same count and under the same terms, the same measure for CGAACTAGGTCAAGAACAGTGAATCTCCGCACGC: 2.48; for TCTTGTAGAGCAAAGGTTAAGAAAGCCGAAGCCT: 1.17.
On the same count and under the same terms, for CCGACTGGGCCAAAAAGGTCATTGATGCCGATAA the value was 4.22; for AAAATGAGGTTACCAAAGATCAGGGAAACGCTTG, 0.885.
In turn, TCATATAGGTAAACAGGGGAAAGTCCGTAAGTTA came in with a PBM binding z-score of 0.507.
On the same count and under the same terms, for CCAGAAAGGTGAGAAGGTAACTCAGCCTCGATTA the value was 1.43.
Still for that read-out and setting: for GCTTACGGGTCAAAGGTTATTGCATGAATAGAAT the value was 3.23.
Still for that read-out and setting: for CAAACTAGGTCAAATGTCAAAGTCGAGCCAACCA the value was 3.4; for CGAACTAGGTCATCCAGGACAGCGAATACATTGA, 3; for TCATATAGGTAAACAGGTGACAGTCCGTAAGTTA, 0.765.
For GCAGACAGGTGAAACGCAGGTAACACAGGGTGGC, the PBM binding z-score stood at 0.0703.
Consider AGAATGAGCTTATACGTAGATCAGGGAAGAAAGT, for which the PBM binding z-score is -0.75.
The sequence TCTGCTAGGTCAGTTGGTAAGCTAACGAGCTGCC registered a PBM binding z-score of 1.95.
Take TCTATTAGTTGATGGGCAACCGACGAGTCCGTTT: the PBM binding z-score is -0.181.
The sequence ACTACTTGGTCAGCTGAGGTCACACACAATTCGG came in with a PBM binding z-score of 4.44.
Same read-out and setting: for ATCGAAAGGTCGAGCTGAGTATAGAGAAAGGGAA the value was 1.8.
As to TCTGCTAGGTCAGTTGGTCACCTAACGAGCTGCC, the PBM binding z-score is 2.87.
The same measure, in the same setting: for CCGACTGGGGCATAAGGTTAGCATAAGCCAGCCC the value was 1.26; for CGAACTAGGTTAGAACAGGACAGTGAAGGATGAT, 0.456; for ATACCCAGGTGATCGTGAGGTCGTTGATACTAAC, 2.
The same measure, in the same setting: the same measure for TAGCCTAGGGCATGCGGGCCAGTATAGTGTCGGC: 0.409; for ATATGTAGGTTAGCTGTGGTCATTCAGACTAGGC: 1.13.
Same read-out and setting: for TCTAGCAGGCCAGAGAGTCACTCAAGAGGTACGG the value was -0.56.

A further experiment has as its system RARg:RXRa (NR concentration 270 nM, RXRa partner concentration 90 nM). The experiment is described as above. In short, it runs like this: as §1
GCGACTGGGCCATCAGCAGGTTACCATAACTTAA: the PBM binding z-score was -0.0254.
CCGACTGGGGCCGAAAGGTTACCATACCATCCGG returned a PBM binding z-score of 2.18.
Same read-out and setting: the same measure for GCTCGGAGGACAACGTCAGAGCTTTGTCCGTAGA: -0.399; for TCATATTGGTAAAGGTGAAAGTCGAACGATATGA: 1.28.
The same measure, in the same setting: for TGAATGAGGTTCAAGATCAGGGAACGTGGCGTCG the value was 1.24; for TAGCCTAGGTCATTCAGGGGCCAGGATAGAAAGC, 6.27; for AGTCAAAGTTCATCTAGGTAATGTAAGATATGCT, 5.56.
Same read-out and setting: the same measure for CGAACTAGGTCACTGACAGGACAGTGAATAGTAA: 4.78; for GATACAGGGTCAGCTAGAGGCTAGAGTATGGAAA: 5.74; for TCTAGCAGGCCAGAGGGTAACTCAAGAGGTACGG: 0.127.
Turning to ATCTCTAGGTAGAGTTCAGTGAAAGATCGATAGA, the PBM binding z-score worked out at 1.61.
In the case of TGAATGAGGTTAAAGTTCAGGGAACGTGGCGTCG, the PBM binding z-score was determined as 4.76.
Same read-out and setting: the same measure for TCTATTAGATGATTAGGGCAACCGAAACAGCGGA: 0.609.
Same read-out and setting: the same measure for ATATGTAGGTTAAGGGTCATTCTGGTTGGTTCGC: 4.65; for CGTCCAAGGTCAAAGTTCAGTGAAGAGATGACGG: 7.44; for GTTCGGAGGACAAGGTCAGAGCTTTGTCCGTAGA: 2.91.
TCGAGTAGGGTACCAATGGGGCATTCAGCTTTCT displayed a PBM binding z-score of -0.106.
CGAACTAGGTCAAGAACAGTGAATCTCCGCACGC returned a PBM binding z-score of 3.31.
The sequence TCTTGTAGAGCAAAGGTTAAGAAAGCCGAAGCCT displayed a PBM binding z-score of 1.43.
Same read-out and setting: for CCGACTGGGCCAAAAAGGTCATTGATGCCGATAA the value was 4.39.
As for AAAATGAGGTTACCAAAGATCAGGGAAACGCTTG, the PBM binding z-score came out at 2.37.
Same read-out and setting: for TCATATAGGTAAACAGGGGAAAGTCCGTAAGTTA the value was 0.245.
Sequence CCAGAAAGGTGAGAAGGTAACTCAGCCTCGATTA showed a PBM binding z-score of 2.36.
Turning to GCTTACGGGTCAAAGGTTATTGCATGAATAGAAT, the PBM binding z-score is 6.79.
Still for that read-out and setting: the same measure for CAAACTAGGTCAAATGTCAAAGTCGAGCCAACCA: 5.2; for CGAACTAGGTCATCCAGGACAGCGAATACATTGA: 3.97; for TCATATAGGTAAACAGGTGACAGTCCGTAAGTTA: 0.72.
The same measure, in the same setting: for GCAGACAGGTGAAACGCAGGTAACACAGGGTGGC the value was 1.1.
Same read-out and setting: the same measure for AGAATGAGCTTATACGTAGATCAGGGAAGAAAGT: -0.102.
For the sequence TCTGCTAGGTCAGTTGGTAAGCTAACGAGCTGCC, the PBM binding z-score worked out at 2.35.
Sequence TCTATTAGTTGATGGGCAACCGACGAGTCCGTTT showed a PBM binding z-score of -0.125.
Sequence ACTACTTGGTCAGCTGAGGTCACACACAATTCGG yielded a PBM binding z-score of 4.3.
Sequence ATCGAAAGGTCGAGCTGAGTATAGAGAAAGGGAA yielded a PBM binding z-score of 4.17.
Still for that read-out and setting: for TCTGCTAGGTCAGTTGGTCACCTAACGAGCTGCC the value was 2.97; for CCGACTGGGGCATAAGGTTAGCATAAGCCAGCCC, 0.672.
In turn, CGAACTAGGTTAGAACAGGACAGTGAAGGATGAT showed a PBM binding z-score of 0.384.
On the same count and under the same terms, for ATACCCAGGTGATCGTGAGGTCGTTGATACTAAC the value was 1.49; for TAGCCTAGGGCATGCGGGCCAGTATAGTGTCGGC, 0.0659.
Still for that read-out and setting: for ATATGTAGGTTAGCTGTGGTCATTCAGACTAGGC the value was 0.752; for TCTAGCAGGCCAGAGAGTCACTCAAGAGGTACGG, -0.0784.
